Compounds with a hit are over-represented: about 3.1% of the library has one in this group of screens.
Mcl1 Noxa PPI – Mcl-1/Noxa interaction inhibition. Q07820. AID 1022. actives 1.5% (n = 220,000). TR-FRET Mcl-1/Noxa peptide binding, 2 h. inhibition, % at 21.7 µM;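 active = compounds that cut the protein-peptide binding signal by more than 50% relative to plate controls in a single-dose test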;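 note: His-tagged Mcl-1 with rhodamine Noxa BH3 peptide and terbium anti-His antibody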
14-3-3 Bad PPI – disrupts binding of bovine 14-3-3 zeta to phospho-Bad peptide. inhibition, % at 21.7 µM. TR-FRET 14-3-3zeta/Dy647-pBad peptide displacement, 1 h. actives 0.71% (n = 220,000). AID 781;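 active = inhibition above about 70%, limit read from the data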
Target sequence (P63103 whole entry, looked up): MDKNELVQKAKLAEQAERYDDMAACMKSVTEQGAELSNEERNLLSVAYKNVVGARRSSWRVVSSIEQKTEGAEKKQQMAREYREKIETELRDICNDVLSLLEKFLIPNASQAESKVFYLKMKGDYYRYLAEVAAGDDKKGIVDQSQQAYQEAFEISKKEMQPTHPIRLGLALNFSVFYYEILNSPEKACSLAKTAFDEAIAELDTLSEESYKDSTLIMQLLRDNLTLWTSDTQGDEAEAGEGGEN
Mcl1-Bid inh – Mcl-1/Bid interaction inhibition | inhibition, % at 21.7 µM | TR-FRET Mcl-1/Bid-Dy647 peptide binding, 1536-well | actives 0.97% (n = 220,000) | Q07820;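 active = compounds that cut the binding signal by more than half at the single screening dose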;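 note: His-tagged Mcl-1 with europium anti-His antibody binding Bid BH3 peptide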
NCF1 inh – inhibitors of human p47phox binding; P14598; p47phox/p22phox peptide binding, fluorescence polarization, 2 h; inhibition, % at 24.7 µM; actives 0.53% (n = 220,000); AID 1274;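 active = inhibition above about 30%, limit read from the data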
Target sequence (P14598 whole entry, looked up): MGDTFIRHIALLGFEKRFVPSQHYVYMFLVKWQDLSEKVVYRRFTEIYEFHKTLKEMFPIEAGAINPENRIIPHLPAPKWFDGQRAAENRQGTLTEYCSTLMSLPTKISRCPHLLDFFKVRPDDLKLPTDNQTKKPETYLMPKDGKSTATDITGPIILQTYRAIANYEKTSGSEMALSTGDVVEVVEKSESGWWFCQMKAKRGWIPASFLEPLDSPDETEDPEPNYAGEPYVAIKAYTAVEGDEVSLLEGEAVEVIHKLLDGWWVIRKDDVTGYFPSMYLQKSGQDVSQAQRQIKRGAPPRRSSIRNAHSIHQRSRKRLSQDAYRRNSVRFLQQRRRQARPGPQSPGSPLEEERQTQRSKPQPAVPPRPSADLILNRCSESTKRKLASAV
Mcl-1 Bim block – human Bim-Mcl-1 interaction inhibition; actives 0.1% (n = 190,000); AID 1009; Bead-based flow cytometry, Bim peptide-Mcl-1 binding; inhibition, % at 10 µM; Q07820; in the data active = inhibition above about 40%
Of the large screens only hits and unclear results are named; the others gave an inactive call; [ ] = another dose, or the depositor's remark.

CC(C)Cn1ccc(=O)n(CC(C)C)c1=O	Mcl1-Bid inh 55
CCn1cc(C(=O)NCc2cccs2)c(=O)c2cc(S(=O)(=O)N3CCOCC3)ccc21	Mcl1-Bid inh 51 (no result: Mcl-1 Bim block)
CCOc1ccc(C(=O)Nc2cc(-c3nc4ccccc4[nH]3)ccc2Cl)cc1[N+](=O)[O-]	none
Cc1ccc([N+](=O)[O-])cc1-c1ccc(/C=N/NC(=O)c2cc3c(ccc4ccccc43)o2)o1	14-3-3 Bad PPI 85[fluorescence artefact?]
O=C(COC(=O)CCCN=C1NS(=O)(=O)c2ccccc21)NC(=O)NC1CCCC1	Mcl-1 Bim block 102.0
C=CCN1C(=O)/C(=C2/Sc3ccc(OC)cc3N2C)SC1=Nc1ccccc1	none
O=C(Cc1ccc(S(=O)(=O)N2CCOCC2)s1)Nc1nc2c(s1)CCCC2	Mcl1 Noxa PPI 70.9
CCc1c(C(=O)Nc2cc(C)ccc2OC)[nH]c(C)c1C(C)=O	Mcl1-Bid inh 96
COC(=O)c1cc2c(C)[nH]c(C)c2cc(C(=O)OC)c1=O	none
Cn1c(=O)c(Nc2ccc(O)cc2)c2c3c(cccc31)C(=O)c1ccccc1-2	Mcl1 Noxa PPI 66
CC(C)C1Nc2ccc(C(=O)O)cc2C2C=CCC21 (stereo not drawn)	none
CCOC(=O)CC(=O)N/N=C/c1c(N)n(C)c(=O)n(C)c1=O	none
OCCCN=c1cc(-c2ccccc2)oc2ccc(Cl)cc12	14-3-3 Bad PPI 193[fluorescence artefact?]
O=S(=O)(c1cccs1)N1CCN(c2ccnc3cc(Cl)ccc23)CC1	none (no result: Mcl-1 Bim block)
NC(=S)Nc1ccc(F)c(F)c1F	none (no result: Mcl-1 Bim block)
c1ccc2c(c1)[nH]c1c(N3CCOCC3)ncnc12	none
COC(=O)[C@@H]1CC[C@H](C)[C@@H](c2ccc(C)cc2)N1C(=O)c1ccc(/C=N/O[C@@H](C)c2cn([C@H](CO)Cc3ccccc3)nn2)cc1	none
Cc1ccc(CN2CCN(Cc3cccn3-c3nccs3)CC2CCO)cc1 (stereo not drawn)	none
O=C1/C(=C\c2ccc(O)cc2)SC(=S)N1/N=C/c1ccc(O)cc1	Mcl1 Noxa PPI 79 (no result: Mcl-1 Bim block)
CCOc1cc(S(=O)(=O)Nc2ccccn2)ccc1F	Mcl-1 Bim block 50
COc1ccc(C(=O)NNC(=O)c2ccncc2)cc1	Mcl1 Noxa PPI 61
CCCCn1c(N)c(NCC)c(=O)[nH]c1=O	none
O=C(CSc1n[nH]c(=O)[nH]c1=O)Nc1cccc(S(=O)(=O)N2CCOCC2)c1	none
COc1ccc(CNC(=O)CN(c2ccccc2)S(=O)(=O)c2ccccc2[N+](=O)[O-])cc1	none
O=C(Nc1ccc(N2CCOCC2)cc1)Nc1ccc(Cl)c(Cl)c1	Mcl1 Noxa PPI 82
O=C(c1ccco1)N1CCN(c2cc(N3CCOCC3)c(F)cc2[N+](=O)[O-])CC1	none
CC(=O)c1ccc(NC(=S)NNC(=O)c2ccncc2)cc1	Mcl1-Bid inh 92
O=C(O)c1cc(-c2ccc(/C=C3\NC(=O)N(c4ccccc4)C3=O)o2)ccc1Cl	Mcl1 Noxa PPI 73 (no result: Mcl-1 Bim block)
Cc1ccc(Oc2nnc(-c3cccs3)c3ccccc23)cc1	none
O=C(/C=C/c1ccco1)Nc1cccc(NC(=O)/C=C/c2ccco2)n1	Mcl1 Noxa PPI 72
Cc1cc(C)c2c(=O)n(CC(=O)NCCCN3CCN(c4ccccc4F)CC3)sc2n1	NCF1 inh 51
O=C(Nc1ccc(Cl)c([N+](=O)[O-])c1)c1ccncc1	none
c1ccc(Cc2nnc(-c3ccccc3)o2)cc1	none
Cc1ccc(NS(=O)(=O)c2ccc3[nH]c(=O)[nH]c3c2)c(C)c1	none
CCS(=O)(=O)N1CCCC(C(=O)NC2CCCC2)C1 (stereo not drawn)	14-3-3 Bad PPI 89
COc1ccc(CNc2ncnc3c2[nH]c2ccccc23)cc1	none (no result: Mcl-1 Bim block)
CCCOC(=O)C1[C@H]2C(=O)N(CCCOC)C[C@]23C=C[C@H]1O3 (stereo partly drawn)	Mcl1 Noxa PPI 58.6
O=S(=O)(c1ccccc1)N1CCN(c2ccnc3cc(Cl)ccc23)CC1	14-3-3 Bad PPI 70.7
C=CCn1c(SCC(=O)c2[nH]c(C)c(C(=O)OCC)c2C)nc2scc(-c3ccc(OC)c(OC)c3)c2c1=O	14-3-3 Bad PPI 82, Mcl1-Bid inh 84
CC(NC(=O)Nc1ccccn1)N1C(=O)C2C3C=CC(C3)C2C1=O (stereo not drawn)	Mcl-1 Bim block 48.0
Nc1nnnn1CC(=O)N/N=C/c1cc([N+](=O)[O-])ccc1Cl	none
O=C(NCC1CCCO1)c1ccc2c(=O)n(-c3ccc(F)cc3)c(=S)[nH]c2c1 (stereo not drawn)	Mcl-1 Bim block 48
CCCCn1c(NC(=S)Nc2ccccc2)nc2ccccc21	none
COc1ccc(-c2cn[nH]c2-c2ccc(OCc3ccccc3F)cc2O)cc1OC	none (no result: Mcl-1 Bim block)
COc1ccc(CNc2ncnc3c2[nH]c2cc(OC)c(OC)cc23)cc1	Mcl1 Noxa PPI 52 (no result: Mcl-1 Bim block)
CC(=O)Nc1cc(Cl)c(N=Cc2ccc(O)cc2O)cc1Cl	none
CC1=NOC(=O)/C1=C\c1ccc(-c2ccc(Br)cc2)o1	Mcl1 Noxa PPI 66, NCF1 inh 44
CCn1c2ccccc2c2cc(NC(=O)c3coc(=O)c(Br)c3)ccc21	Mcl1 Noxa PPI 69 (no result: Mcl-1 Bim block)
COc1cc(SC)ccc1C(=O)NCc1ccccc1	NCF1 inh 76.8
COc1ccccc1OCC#CCNC1CCCCC1C (stereo not drawn)	none
O=C(O)c1cccc(S(=O)(=O)Nc2ccc3[nH]c(=O)[nH]c3c2)c1	none (no result: Mcl-1 Bim block)
Cc1sc2nc(CSCC(=O)Nc3ccccc3C#N)[nH]c(=O)c2c1C	none
COc1ccc(C(=O)CSc2nnc(CN3CCCC3)n2-c2ccc(F)cc2)c(OC)c1	Mcl1 Noxa PPI 52.7
CCOC(=O)c1cn(CC)c2ccc(S(=O)(=O)N3CC(C)CC(C)C3)cc2c1=O (stereo not drawn)	Mcl1-Bid inh 54
NC(=S)Nc1ccc(F)cc1F	Mcl1-Bid inh 77 (no result: Mcl-1 Bim block)
COc1ccc(C(=O)N2CC3(C)CC2CC(C)(C)C3)cc1 (stereo not drawn)	NCF1 inh 56
O=C(O)[C@H](Cc1ccccc1)N1Cc2ccccc2C1=O	Mcl1-Bid inh 72
O=C(CSc1ccc2ccccc2c1)Nc1ncccn1	none
Nc1nc(COc2ccc3ccccc3c2)cs1	none
COc1ccc(-c2[nH]ncc2CN2CCCC(C(=O)c3ccc(OC)cc3OC)C2)cc1 (stereo not drawn)	none
O=C(c1ccncc1)N1CCN(c2cccc(C(F)(F)F)c2)CC1	Mcl1 Noxa PPI 57
CC(=O)c1nc(-c2ccccc2)sc1C	none
O=C(COC(=O)CCN=C1NS(=O)(=O)c2ccccc21)NC1CCCCCCC1	none (no result: Mcl-1 Bim block)
